# Paper PMC7862700, “An all-to-all approach to the identification of sequence-specific readers for epigenetic DNA modifications on cytosine”
# Assays:
# Test in all cases: DAPPL (digital affinity profiling via proximity ligation, sequencing); 10 mM Tris-HCl pH 7.5, 50 mM NaCl, 1 mM DTT, 4% glycerol, room temperature, 30 min; GST-TFs on glutathione beads, 16-mer random dsDNA library, 0.1% formaldehyde crosslink after washing; high values mean tight binding
# [1] = molecular target: T1, FLI1 (Homo sapiens, UniProt Q01543 1-452); details: protein: recombinant; tags: N-terminal GST; dsDNA, one strand shown
# T1 sequence: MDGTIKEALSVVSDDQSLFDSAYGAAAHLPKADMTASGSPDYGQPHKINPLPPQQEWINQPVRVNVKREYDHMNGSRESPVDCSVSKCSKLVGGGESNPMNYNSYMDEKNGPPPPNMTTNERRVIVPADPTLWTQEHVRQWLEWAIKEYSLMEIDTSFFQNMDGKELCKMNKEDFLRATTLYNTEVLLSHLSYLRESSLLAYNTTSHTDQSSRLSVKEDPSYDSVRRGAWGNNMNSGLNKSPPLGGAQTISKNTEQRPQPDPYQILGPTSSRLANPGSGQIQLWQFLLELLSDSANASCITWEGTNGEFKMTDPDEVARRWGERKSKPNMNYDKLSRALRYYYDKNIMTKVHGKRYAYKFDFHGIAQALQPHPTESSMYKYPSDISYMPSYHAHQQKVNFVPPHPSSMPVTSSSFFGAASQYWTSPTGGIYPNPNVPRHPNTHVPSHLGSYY
# Outline: (§1)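 Beads coated with glutathione captured GST-fused human transcription factors that had been expressed in yeast, and the factors were then given DNA barcodes and pooled with a tag-only sample. The pools were incubated with 200 nmole of a random double-stranded 16-mer DNA library in Tris/NaCl/DTT/glycerol buffer for 30 min at room temperature, washed, crosslinked with 0.1% formaldehyde and proximity-ligated with BsaI/T4 ligase at 37 °C for 1 h. PCR amplification and Illumina NextSeq500 sequencing came last. Binding signal is each hexamer's read frequency for a factor divided by its frequency for the tag-only sample.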
# [2] = molecular target: T2, ELK1 (Homo sapiens, UniProt P19419 1-428); details: protein: recombinant; tags: N-terminal GST; dsDNA, one strand shown
# T2 sequence: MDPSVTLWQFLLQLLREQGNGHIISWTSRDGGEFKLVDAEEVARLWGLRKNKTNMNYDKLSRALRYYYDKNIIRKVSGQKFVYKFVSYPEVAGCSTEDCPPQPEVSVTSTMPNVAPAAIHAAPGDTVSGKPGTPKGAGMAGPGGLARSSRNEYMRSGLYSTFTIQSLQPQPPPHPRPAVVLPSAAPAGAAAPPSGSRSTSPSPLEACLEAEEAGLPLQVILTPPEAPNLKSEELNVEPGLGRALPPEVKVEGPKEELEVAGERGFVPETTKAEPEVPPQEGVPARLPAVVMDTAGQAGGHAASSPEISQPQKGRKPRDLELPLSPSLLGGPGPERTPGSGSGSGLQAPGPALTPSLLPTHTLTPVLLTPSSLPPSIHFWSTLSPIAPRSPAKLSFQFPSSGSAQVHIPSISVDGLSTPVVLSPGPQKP
# Outline: as §1
# [3] = molecular target: T3, GABPA (Homo sapiens, UniProt Q06546 1-454); details: protein: recombinant; tags: N-terminal GST; dsDNA, one strand shown
# T3 sequence: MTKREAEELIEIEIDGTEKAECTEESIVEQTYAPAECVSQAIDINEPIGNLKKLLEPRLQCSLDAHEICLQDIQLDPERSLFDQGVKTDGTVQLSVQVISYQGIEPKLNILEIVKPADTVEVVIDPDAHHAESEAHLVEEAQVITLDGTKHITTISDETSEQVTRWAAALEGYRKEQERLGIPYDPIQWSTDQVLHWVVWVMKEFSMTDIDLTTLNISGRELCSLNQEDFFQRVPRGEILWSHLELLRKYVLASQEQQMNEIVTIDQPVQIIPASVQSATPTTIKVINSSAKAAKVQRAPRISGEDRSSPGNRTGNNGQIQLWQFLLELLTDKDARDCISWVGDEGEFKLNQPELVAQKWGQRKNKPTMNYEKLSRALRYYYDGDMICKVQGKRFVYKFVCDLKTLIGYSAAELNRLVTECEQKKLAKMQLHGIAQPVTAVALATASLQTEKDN
# Outline: as §1
# [4] = molecular target: T4, ERG (Homo sapiens, UniProt P11308 1-479); details: protein: recombinant; tags: N-terminal GST; dsDNA, one strand shown
# T4 sequence: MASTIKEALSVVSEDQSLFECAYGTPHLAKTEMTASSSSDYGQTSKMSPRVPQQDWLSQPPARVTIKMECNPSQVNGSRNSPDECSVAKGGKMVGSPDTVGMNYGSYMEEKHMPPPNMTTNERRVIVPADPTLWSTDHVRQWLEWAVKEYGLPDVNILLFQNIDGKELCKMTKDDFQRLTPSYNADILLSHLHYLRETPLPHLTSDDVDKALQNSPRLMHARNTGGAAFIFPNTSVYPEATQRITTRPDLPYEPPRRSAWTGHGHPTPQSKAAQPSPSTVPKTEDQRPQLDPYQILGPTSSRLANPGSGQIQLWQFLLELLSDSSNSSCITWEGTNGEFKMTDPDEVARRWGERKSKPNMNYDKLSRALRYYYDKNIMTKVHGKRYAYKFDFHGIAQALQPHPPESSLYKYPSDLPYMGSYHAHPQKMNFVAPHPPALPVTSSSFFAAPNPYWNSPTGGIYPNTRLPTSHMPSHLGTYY
# Outline: as §1
# [5] = molecular target: ELF1 (Homo sapiens, UniProt P32519 1-619); details: protein: recombinant; tags: N-terminal GST; dsDNA, one strand shown
# Outline: as §1
# [6] = molecular target: T5, EHF (Homo sapiens, UniProt Q9NZC4 1-300); details: protein: recombinant; tags: N-terminal GST; dsDNA, one strand shown
# T5 sequence: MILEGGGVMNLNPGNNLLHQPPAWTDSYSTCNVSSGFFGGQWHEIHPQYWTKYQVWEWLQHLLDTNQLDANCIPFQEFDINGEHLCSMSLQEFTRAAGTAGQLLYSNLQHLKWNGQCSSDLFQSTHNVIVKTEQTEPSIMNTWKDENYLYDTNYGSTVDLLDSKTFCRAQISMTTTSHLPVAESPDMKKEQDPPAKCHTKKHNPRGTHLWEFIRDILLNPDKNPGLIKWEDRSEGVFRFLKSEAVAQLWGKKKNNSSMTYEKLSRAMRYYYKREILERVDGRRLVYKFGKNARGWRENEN
# Outline: as §1
# [7] = molecular target: SPI1 (Homo sapiens, UniProt P17947 1-270); details: protein: recombinant; tags: N-terminal GST; dsDNA, one strand shown
# Outline: as §1
# [8] = molecular target: SPIB (Homo sapiens, UniProt Q01892 1-262); details: protein: recombinant; tags: N-terminal GST; dsDNA, one strand shown
# Outline: as §1
# [9] = molecular target: T6, ELK3 (Homo sapiens, UniProt P41970 1-407); details: protein: recombinant; tags: N-terminal GST; dsDNA, one strand shown
# T6 sequence: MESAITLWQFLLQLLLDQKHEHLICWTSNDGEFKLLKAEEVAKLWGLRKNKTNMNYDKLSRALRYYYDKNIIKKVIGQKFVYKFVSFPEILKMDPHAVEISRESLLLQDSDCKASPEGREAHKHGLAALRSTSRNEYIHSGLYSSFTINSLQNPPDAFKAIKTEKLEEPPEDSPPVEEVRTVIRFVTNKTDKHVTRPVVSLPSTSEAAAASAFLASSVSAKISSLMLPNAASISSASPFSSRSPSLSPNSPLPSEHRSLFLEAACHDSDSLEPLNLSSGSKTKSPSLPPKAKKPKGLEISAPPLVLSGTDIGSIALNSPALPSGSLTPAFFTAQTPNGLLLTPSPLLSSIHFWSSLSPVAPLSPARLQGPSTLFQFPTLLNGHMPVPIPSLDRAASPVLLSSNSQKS
# Outline: as §1
# [10] = molecular target: T7, FEV (Homo sapiens, UniProt Q99581 1-238); details: protein: recombinant; tags: N-terminal GST; dsDNA, one strand shown
# T7 sequence: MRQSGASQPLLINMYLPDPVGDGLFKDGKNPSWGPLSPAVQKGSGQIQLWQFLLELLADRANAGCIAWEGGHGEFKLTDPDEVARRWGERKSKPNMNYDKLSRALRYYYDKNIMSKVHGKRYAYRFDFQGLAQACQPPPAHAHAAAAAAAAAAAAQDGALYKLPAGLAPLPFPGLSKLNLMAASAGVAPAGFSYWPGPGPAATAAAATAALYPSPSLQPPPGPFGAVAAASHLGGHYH
# Outline: as §1
# [11] = molecular target: ETV5 (Homo sapiens, UniProt P41161 1-510); details: protein: recombinant; tags: N-terminal GST; dsDNA, one strand shown
# Outline: as §1
# [12] = molecular target: HSF1 (Homo sapiens, UniProt Q00613 1-529); details: protein: recombinant; tags: N-terminal GST; chain copies: 3; dsDNA, one strand shown
# Outline: as §1
# [13] = molecular target: T8, SPIC (Homo sapiens, UniProt Q8N5J4 1-248); details: protein: recombinant; tags: N-terminal GST; dsDNA, one strand shown
# T8 sequence: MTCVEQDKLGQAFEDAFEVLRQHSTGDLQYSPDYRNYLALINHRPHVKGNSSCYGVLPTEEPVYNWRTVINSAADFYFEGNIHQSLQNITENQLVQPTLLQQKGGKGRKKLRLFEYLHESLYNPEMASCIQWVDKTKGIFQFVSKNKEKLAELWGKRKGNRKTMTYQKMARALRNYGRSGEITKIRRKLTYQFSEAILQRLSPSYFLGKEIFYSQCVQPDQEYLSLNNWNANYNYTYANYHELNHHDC
# Outline: as §1
# [14] = molecular target: ELF4 (Homo sapiens, UniProt Q99607 1-663); details: protein: recombinant; tags: N-terminal GST; dsDNA, one strand shown
# Outline: as §1
# [15] = molecular target: T9, ELK4 (Homo sapiens, UniProt P28324-2 1-405); details: protein: recombinant; tags: N-terminal GST; dsDNA, one strand shown
# T9 sequence: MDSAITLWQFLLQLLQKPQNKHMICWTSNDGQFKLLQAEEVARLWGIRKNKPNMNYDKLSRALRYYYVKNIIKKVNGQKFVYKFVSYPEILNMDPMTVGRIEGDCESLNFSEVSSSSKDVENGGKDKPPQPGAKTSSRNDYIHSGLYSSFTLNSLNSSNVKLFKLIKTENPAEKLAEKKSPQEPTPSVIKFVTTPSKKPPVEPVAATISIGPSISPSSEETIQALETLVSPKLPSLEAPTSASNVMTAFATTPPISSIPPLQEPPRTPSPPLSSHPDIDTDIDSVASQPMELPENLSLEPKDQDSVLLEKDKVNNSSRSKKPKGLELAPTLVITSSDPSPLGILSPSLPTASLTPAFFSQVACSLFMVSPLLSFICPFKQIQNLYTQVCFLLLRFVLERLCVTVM
# Outline: as §1
# [16] = molecular target: T10, ETV2 (Homo sapiens, UniProt O00321 1-342); details: protein: recombinant; tags: N-terminal GST; dsDNA, one strand shown
# T10 sequence: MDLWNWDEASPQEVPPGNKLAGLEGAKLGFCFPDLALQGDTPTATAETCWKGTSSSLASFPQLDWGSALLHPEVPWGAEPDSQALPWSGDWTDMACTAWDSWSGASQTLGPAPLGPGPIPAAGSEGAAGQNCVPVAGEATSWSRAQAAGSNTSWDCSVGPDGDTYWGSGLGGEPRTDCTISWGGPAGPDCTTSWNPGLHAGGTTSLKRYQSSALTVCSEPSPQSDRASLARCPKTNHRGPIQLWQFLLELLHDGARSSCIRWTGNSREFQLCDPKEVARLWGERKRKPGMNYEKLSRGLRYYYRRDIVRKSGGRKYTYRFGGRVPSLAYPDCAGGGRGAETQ
# Outline: as §1
# [17] = molecular target: T11, ELF3 (Homo sapiens, UniProt P78545 1-371); details: protein: recombinant; tags: N-terminal GST; dsDNA, one strand shown
# T11 sequence: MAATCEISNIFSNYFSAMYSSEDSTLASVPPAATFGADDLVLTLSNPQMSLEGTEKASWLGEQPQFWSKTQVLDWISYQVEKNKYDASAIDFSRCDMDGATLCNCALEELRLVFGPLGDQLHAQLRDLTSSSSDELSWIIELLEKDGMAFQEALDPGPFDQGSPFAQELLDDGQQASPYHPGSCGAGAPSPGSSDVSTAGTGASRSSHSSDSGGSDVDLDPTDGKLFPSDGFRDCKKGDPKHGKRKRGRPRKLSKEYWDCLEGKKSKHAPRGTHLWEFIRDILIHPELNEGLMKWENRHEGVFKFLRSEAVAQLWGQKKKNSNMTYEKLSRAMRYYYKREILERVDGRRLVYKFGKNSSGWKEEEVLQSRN
# Outline: as §1
# [18] = molecular target: CRX (Homo sapiens, UniProt O43186 1-299); details: protein: recombinant; tags: N-terminal GST; dsDNA, one strand shown
# Outline: as §1
# [19] = molecular target: ETV1 (Homo sapiens, UniProt P50549 1-477); details: protein: recombinant; tags: N-terminal GST; dsDNA, one strand shown
# Outline: as §1
# Chain of ETV5 (P41161 whole entry): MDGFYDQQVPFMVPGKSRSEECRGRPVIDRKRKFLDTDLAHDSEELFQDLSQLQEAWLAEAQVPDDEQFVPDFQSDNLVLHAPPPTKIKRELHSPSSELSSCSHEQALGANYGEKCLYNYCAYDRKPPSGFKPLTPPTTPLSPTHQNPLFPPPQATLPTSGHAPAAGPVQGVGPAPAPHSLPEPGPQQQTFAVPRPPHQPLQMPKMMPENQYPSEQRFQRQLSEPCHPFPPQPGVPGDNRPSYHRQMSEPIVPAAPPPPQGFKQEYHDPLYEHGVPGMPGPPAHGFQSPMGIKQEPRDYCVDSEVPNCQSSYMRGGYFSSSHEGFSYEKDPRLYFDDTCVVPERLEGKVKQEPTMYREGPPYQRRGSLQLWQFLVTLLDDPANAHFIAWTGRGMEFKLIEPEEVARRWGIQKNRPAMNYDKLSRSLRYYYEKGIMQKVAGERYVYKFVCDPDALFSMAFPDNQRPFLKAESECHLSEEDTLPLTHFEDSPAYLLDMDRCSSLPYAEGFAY
# Chain of ETV1 (P50549 whole entry): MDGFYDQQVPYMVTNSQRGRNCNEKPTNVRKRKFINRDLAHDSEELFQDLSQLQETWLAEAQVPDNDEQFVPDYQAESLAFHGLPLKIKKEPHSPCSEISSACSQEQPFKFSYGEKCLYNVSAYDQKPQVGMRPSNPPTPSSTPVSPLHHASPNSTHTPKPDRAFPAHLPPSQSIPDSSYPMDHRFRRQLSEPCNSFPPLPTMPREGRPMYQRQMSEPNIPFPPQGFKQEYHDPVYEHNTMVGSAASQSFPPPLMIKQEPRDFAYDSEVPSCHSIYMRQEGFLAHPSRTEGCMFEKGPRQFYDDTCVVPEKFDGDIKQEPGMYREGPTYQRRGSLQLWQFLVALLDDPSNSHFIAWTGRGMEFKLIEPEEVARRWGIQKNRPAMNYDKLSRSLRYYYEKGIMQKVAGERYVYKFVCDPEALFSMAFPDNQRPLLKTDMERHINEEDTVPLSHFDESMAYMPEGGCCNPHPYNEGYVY
# Chain of ELF4 (Q99607 whole entry): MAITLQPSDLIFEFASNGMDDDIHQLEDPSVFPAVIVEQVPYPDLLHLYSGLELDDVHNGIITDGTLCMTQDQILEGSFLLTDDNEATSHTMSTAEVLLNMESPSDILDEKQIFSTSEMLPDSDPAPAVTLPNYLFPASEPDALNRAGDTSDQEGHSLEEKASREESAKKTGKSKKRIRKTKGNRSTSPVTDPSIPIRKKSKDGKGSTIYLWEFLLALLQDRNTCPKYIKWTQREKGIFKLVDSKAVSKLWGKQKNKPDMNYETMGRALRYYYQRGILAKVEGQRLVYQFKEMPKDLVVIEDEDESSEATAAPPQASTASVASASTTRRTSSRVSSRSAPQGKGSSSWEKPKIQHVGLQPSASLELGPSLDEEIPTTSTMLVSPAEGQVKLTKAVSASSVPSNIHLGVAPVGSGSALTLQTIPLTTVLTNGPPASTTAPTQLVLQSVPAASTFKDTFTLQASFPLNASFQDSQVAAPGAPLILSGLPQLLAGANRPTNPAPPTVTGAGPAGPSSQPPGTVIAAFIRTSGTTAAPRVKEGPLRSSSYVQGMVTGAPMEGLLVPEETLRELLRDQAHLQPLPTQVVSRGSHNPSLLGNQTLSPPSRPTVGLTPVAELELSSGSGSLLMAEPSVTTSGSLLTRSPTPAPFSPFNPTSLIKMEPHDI
# Chain of HSF1 (Q00613 whole entry): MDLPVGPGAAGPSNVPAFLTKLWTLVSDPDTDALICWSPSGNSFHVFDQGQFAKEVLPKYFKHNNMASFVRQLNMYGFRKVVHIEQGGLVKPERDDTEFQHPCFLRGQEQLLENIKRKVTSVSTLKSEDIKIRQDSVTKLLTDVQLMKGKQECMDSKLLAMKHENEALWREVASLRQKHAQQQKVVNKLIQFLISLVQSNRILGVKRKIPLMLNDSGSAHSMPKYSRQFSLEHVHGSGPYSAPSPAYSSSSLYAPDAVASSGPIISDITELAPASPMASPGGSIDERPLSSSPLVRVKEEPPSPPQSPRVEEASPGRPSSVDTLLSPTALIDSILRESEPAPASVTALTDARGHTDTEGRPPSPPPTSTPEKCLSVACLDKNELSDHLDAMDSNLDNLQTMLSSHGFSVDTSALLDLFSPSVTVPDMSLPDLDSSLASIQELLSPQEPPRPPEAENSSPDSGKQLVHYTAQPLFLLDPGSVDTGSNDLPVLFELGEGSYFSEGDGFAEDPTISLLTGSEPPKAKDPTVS
# Chain of ELF1 (P32519 whole entry): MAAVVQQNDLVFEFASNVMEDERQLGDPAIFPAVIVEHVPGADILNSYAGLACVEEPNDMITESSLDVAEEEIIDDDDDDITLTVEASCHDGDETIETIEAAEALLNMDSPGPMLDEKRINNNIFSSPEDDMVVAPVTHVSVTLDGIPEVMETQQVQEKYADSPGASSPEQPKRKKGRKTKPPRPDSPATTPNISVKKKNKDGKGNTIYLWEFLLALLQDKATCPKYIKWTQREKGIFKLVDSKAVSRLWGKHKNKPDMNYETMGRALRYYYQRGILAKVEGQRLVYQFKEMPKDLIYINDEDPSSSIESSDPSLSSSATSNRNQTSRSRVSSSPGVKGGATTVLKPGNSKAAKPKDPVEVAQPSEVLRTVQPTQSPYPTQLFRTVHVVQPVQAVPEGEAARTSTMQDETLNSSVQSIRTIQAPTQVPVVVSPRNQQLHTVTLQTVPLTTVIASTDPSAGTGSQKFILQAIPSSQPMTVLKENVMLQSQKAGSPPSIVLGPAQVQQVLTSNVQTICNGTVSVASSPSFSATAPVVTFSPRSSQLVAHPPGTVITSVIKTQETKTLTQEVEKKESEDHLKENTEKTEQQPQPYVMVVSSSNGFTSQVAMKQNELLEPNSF
# Chain of SPIB (Q01892 whole entry): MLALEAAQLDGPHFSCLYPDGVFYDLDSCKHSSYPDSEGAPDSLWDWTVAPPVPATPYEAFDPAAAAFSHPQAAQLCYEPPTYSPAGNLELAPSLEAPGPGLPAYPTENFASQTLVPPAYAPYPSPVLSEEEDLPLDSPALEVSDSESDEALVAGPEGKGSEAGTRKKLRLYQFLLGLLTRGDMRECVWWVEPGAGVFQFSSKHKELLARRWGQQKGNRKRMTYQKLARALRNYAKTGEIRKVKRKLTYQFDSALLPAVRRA
# Chain of CRX (O43186 whole entry): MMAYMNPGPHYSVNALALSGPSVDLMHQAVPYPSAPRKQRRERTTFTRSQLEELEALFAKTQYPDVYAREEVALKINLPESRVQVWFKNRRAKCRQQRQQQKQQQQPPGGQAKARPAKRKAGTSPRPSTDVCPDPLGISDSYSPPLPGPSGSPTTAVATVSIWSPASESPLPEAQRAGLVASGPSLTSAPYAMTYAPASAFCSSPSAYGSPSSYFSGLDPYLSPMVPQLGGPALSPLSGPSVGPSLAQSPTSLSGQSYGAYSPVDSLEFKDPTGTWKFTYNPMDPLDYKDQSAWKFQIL
sequence,measurement,setting,value
ATTGTT,binding signal,[1],"1.49 fold enrichment (6-mer frequency, TF over GST control)"
same,binding signal,[2],"1.42 fold enrichment (6-mer frequency, TF over GST control)"
same,binding signal,[3],"1.55 fold enrichment (6-mer frequency, TF over GST control)"
same,binding signal,[4],"1.48 fold enrichment (6-mer frequency, TF over GST control)"
same,binding signal,[5],"1.38 fold enrichment (6-mer frequency, TF over GST control)"
same,binding signal,[6],"1.53 fold enrichment (6-mer frequency, TF over GST control)"
same,binding signal,[7],"1.45 fold enrichment (6-mer frequency, TF over GST control)"
same,binding signal,[8],"1.57 fold enrichment (6-mer frequency, TF over GST control)"
same,binding signal,[9],"1.55 fold enrichment (6-mer frequency, TF over GST control)"
same,binding signal,[10],"1.52 fold enrichment (6-mer frequency, TF over GST control)"
same,binding signal,[11],"1.57 fold enrichment (6-mer frequency, TF over GST control)"
same,binding signal,[12],"1.63 fold enrichment (6-mer frequency, TF over GST control)"
same,binding signal,[13],"1.45 fold enrichment (6-mer frequency, TF over GST control)"
same,binding signal,[14],"1.41 fold enrichment (6-mer frequency, TF over GST control)"
same,binding signal,[15],"1.4 fold enrichment (6-mer frequency, TF over GST control)"
same,binding signal,[16],"1.57 fold enrichment (6-mer frequency, TF over GST control)"
same,binding signal,[17],"1.49 fold enrichment (6-mer frequency, TF over GST control)"
same,binding signal,[18],"1.55 fold enrichment (6-mer frequency, TF over GST control)"
same,binding signal,[19],"1.47 fold enrichment (6-mer frequency, TF over GST control)"
